# From article PMC12820563, “FoxP3 forms a head-to-head dimer in vivo and stabilizes its multimerization on adjacent microsatellites”
# In all, about 16,000 sequences were measured (“rpm ratio (pull-down/input)”: median about 0.5, highest 2% from about 5.5 on). Only a selection was taken, and the highest values are over-represented in it overall.
# Target: T1, MBP-FoxP3dN (Mus musculus, UniProt Q99JB6 188-423)
# T1 sequence: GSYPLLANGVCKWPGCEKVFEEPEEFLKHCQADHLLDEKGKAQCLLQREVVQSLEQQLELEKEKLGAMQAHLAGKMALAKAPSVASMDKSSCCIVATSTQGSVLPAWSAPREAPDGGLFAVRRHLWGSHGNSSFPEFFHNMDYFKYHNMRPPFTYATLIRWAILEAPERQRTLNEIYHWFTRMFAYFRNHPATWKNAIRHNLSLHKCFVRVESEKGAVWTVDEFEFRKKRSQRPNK
# Experiment: PD-seq (MBP pull-down with sequencing); 20 mM Tris-HCl pH 7.5, 100 mM NaCl, 1.5 mM MgCl2, 0.4 uM protein, 0.1 uM dsDNA library, 30 min, room temperature, amylose pull-down; high values mean tight binding
# Details: protein: recombinant; tags: His6-MBP; chain copies: 2; dsDNA, one strand shown
# How it was run: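 Protein and DNA were mixed at 0.4 µM and 0.1 µM and held for 30 min at room temperature in Tris pH 7.5 buffer with NaCl and MgCl2; the protein was a His6-MBP-tagged, N-terminally truncated mouse FoxP3 or FoxP1 fragment from E. coli, and the DNA a Klenow-filled double-stranded degenerate library. Amylose resin captured the complexes, which were washed three times. Binding is read as reads-per-million enrichment of pull-down versus input after Illumina sequencing, with replicates pooled.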
row,Sequence,binding signal
1,GATGATTGTTCTCCCAGCTGATGAATTGTTATATTCGAGTAAACAAATTTTCCTAATCTTTCTGTTCAAGCGCCATCTAC,1.27 RPM ratio (pull-down/input)
2,GATGATTGTTCTCCCAGCTGATGAATTATTCCGATCGAGTAAACAAATTTTCCTAATCTTTCTGTTCAAGCGCCATCTAC,0.214 RPM ratio (pull-down/input)
3,GATGATTGTTCTCCCAGCTGATGAATTCTGGAATTCGAGTAAACAAATTTTCCTAATCTTTCTGTTCAAGCGCCATCTAC,0.579 RPM ratio (pull-down/input)
4,GATGATTGTTCTCCCAGCTGATGAATTAATCTTGTCGAGTAAACAAATTTTCCTAATCTTTCTGTTCAAGCGCCATCTAC,0.322 RPM ratio (pull-down/input)
5,GATGATTGTTCTCCCAGCTGATGAATTACAACTCTCGAGTAAACAAATTTTCCTAATCTTTCTGTTCAAGCGCCATCTAC,0.948 RPM ratio (pull-down/input)
6,GATGATTGTTCTCCCAGCTGATGAATTTCTGCAATCGAGTAAACAAATTTTCCTAATCTTTCTGTTCAAGCGCCATCTAC,3.01 RPM ratio (pull-down/input)
7,GATGATTGTTCTCCCAGCTGATGAATTTGTAATCTCGAGTAAACAAATTTTCCTAATCTTTCTGTTCAAGCGCCATCTAC,3.82 RPM ratio (pull-down/input)
8,GATGATTGTTCTCCCAGCTGATGAATTTAGTATATCGAGTAAACAAATTTTCCTAATCTTTCTGTTCAAGCGCCATCTAC,2.93 RPM ratio (pull-down/input)
9,GATGATTGTTCTCCCAGCTGATGAATTGAGCTGGTCGAGTAAACAAATTTTCCTAATCTTTCTGTTCAAGCGCCATCTAC,0.419 RPM ratio (pull-down/input)
10,GATGATTGTTCTCCCAGCTGATGAATTAGACTCCTCGAGTAAACAAATTTTCCTAATCTTTCTGTTCAAGCGCCATCTAC,0.422 RPM ratio (pull-down/input)
11,GATGATTGTTCTCCCAGCTGATGAATTTGACGCATCGAGTAAACAAATTTTCCTAATCTTTCTGTTCAAGCGCCATCTAC,1.22 RPM ratio (pull-down/input)
12,GATGATTGTTCTCCCAGCTGATGAATTGAATCACTCGAGTAAACAAATTTTCCTAATCTTTCTGTTCAAGCGCCATCTAC,0.551 RPM ratio (pull-down/input)
13,GATGATTGTTCTCCCAGCTGATGAATTGGTGAGGTCGAGTAAACAAATTTTCCTAATCTTTCTGTTCAAGCGCCATCTAC,0.385 RPM ratio (pull-down/input)
14,GATGATTGTTCTCCCAGCTGATGAATTCAATTAGTCGAGTAAACAAATTTTCCTAATCTTTCTGTTCAAGCGCCATCTAC,1.25 RPM ratio (pull-down/input)
15,GATGATTGTTCTCCCAGCTGATGAATTTGTTGCGTCGAGTAAACAAATTTTCCTAATCTTTCTGTTCAAGCGCCATCTAC,6.75 RPM ratio (pull-down/input)
16,GATGATTGTTCTCCCAGCTGATGAATTTGCATCCTCGAGTAAACAAATTTTCCTAATCTTTCTGTTCAAGCGCCATCTAC,7.55 RPM ratio (pull-down/input)

row,Sequence,binding signal
1,GATGATTGTTCTCCCAGCTGATGAATTGGGGATTTCGAGTAAACAAATTTTCCTAATCTTTCTGTTCAAGCGCCATCTAC,0.404 RPM ratio (pull-down/input)
2,GATGATTGTTCTCCCAGCTGATGAATTCGGCACATCGAGTAAACAAATTTTCCTAATCTTTCTGTTCAAGCGCCATCTAC,0.778 RPM ratio (pull-down/input)
3,GATGATTGTTCTCCCAGCTGATGAATTTTTTGGCTCGAGTAAACAAATTTTCCTAATCTTTCTGTTCAAGCGCCATCTAC,0.204 RPM ratio (pull-down/input)
4,GATGATTGTTCTCCCAGCTGATGAATTTTTAGGATCGAGTAAACAAATTTTCCTAATCTTTCTGTTCAAGCGCCATCTAC,0.222 RPM ratio (pull-down/input)
5,GATGATTGTTCTCCCAGCTGATGAATTTCTCGTCTCGAGTAAACAAATTTTCCTAATCTTTCTGTTCAAGCGCCATCTAC,0.277 RPM ratio (pull-down/input)
6,GATGATTGTTCTCCCAGCTGATGAATTAGTTTGCTCGAGTAAACAAATTTTCCTAATCTTTCTGTTCAAGCGCCATCTAC,5.59 RPM ratio (pull-down/input)
7,GATGATTGTTCTCCCAGCTGATGAATTTTGTTCGTCGAGTAAACAAATTTTCCTAATCTTTCTGTTCAAGCGCCATCTAC,1.45 RPM ratio (pull-down/input)
8,GATGATTGTTCTCCCAGCTGATGAATTCATCTCATCGAGTAAACAAATTTTCCTAATCTTTCTGTTCAAGCGCCATCTAC,0.393 RPM ratio (pull-down/input)
9,GATGATTGTTCTCCCAGCTGATGAATTGGGTGGTTCGAGTAAACAAATTTTCCTAATCTTTCTGTTCAAGCGCCATCTAC,0.736 RPM ratio (pull-down/input)
10,GATGATTGTTCTCCCAGCTGATGAATTGCCACACTCGAGTAAACAAATTTTCCTAATCTTTCTGTTCAAGCGCCATCTAC,1.52 RPM ratio (pull-down/input)
11,GATGATTGTTCTCCCAGCTGATGAATTTGCCCTCTCGAGTAAACAAATTTTCCTAATCTTTCTGTTCAAGCGCCATCTAC,0.526 RPM ratio (pull-down/input)
12,GATGATTGTTCTCCCAGCTGATGAATTTTGTTTCTCGAGTAAACAAATTTTCCTAATCTTTCTGTTCAAGCGCCATCTAC,5.54 RPM ratio (pull-down/input)
13,GATGATTGTTCTCCCAGCTGATGAATTTGCTTCTTCGAGTAAACAAATTTTCCTAATCTTTCTGTTCAAGCGCCATCTAC,2.97 RPM ratio (pull-down/input)
14,GATGATTGTTCTCCCAGCTGATGAATTTTGTGTGTCGAGTAAACAAATTTTCCTAATCTTTCTGTTCAAGCGCCATCTAC,5.59 RPM ratio (pull-down/input)
15,GATGATTGTTCTCCCAGCTGATGAATTTATTTATTCGAGTAAACAAATTTTCCTAATCTTTCTGTTCAAGCGCCATCTAC,5.86 RPM ratio (pull-down/input)
16,GATGATTGTTCTCCCAGCTGATGAATTTGCTTTTTCGAGTAAACAAATTTTCCTAATCTTTCTGTTCAAGCGCCATCTAC,5.38 RPM ratio (pull-down/input)
